Compound activity deposited in PubChem BioAssay by National Center for Advancing Translational Sciences (NCATS).
Only some compounds are listed: those with a hit (about 19% of all), similar ones and a draw of the others.
TDP1 cell noCPT – qHTS for Inhibitors of human tyrosyl-DNA phosphodiesterase 1 (TDP1): qHTS in cells in absence of CPT; 15% of 420,000 active; Potency, µM (highest dose often 46.2 µM), without a hit: top-dose activity change, negative = growth inhibition, hits mostly inhibitors; DT40 Tdp1-/- hTDP1 cells, no CPT, ATP luminescence, 48 h; also: nearly all actives have a fitted effect of over 55% in size
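Chicken DT40 Tdp1-/- cells complemented with human TDP1, screened without camptothecin (DMSO vehicle only), 400 cells/well. Compounds pin-transferred, cells incubated at 37 °C for at least 48 hr. Growth read as ATP-dependent luminescence (CellTiter-Glo, 30 min at RT).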
KB-V1 MDR tox – kills drug-selected multidrug resistant KB-V1 cells; KB-V1 MDR cells viability, CellTiter-Glo, 72 h; Potency, µM (top dose mostly 46.1 µM), most hits filed as cytotoxic; AID 1347076; 3.4% of 400,000 active; also: nearly all actives have a fitted effect of over 60% in size
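In this primary screen, KB-V1 cells overexpressing P-gp are incubated with library compounds (lowest to highest concentration) for 72 h at 37 degrees C before a luminescent ATP viability read.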
DT40 TDP1 CPT – DT40-hTDP1 cell growth loss with CPT; chicken DT40 Tdp1-/-;hTDP1 cells + 20 nM CPT, ATP luminescence, 48 h; Potency, µM (series often up to 46.2 µM), for the others: top-dose activity change, negative = growth inhibition, hits mostly inhibitors; 12% of 420,000 active; also: nearly all actives have a fitted effect of over 55% in size
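Chicken DT40 Tdp1-/- cells complemented with human TDP1, 400 cells/well, exposed to compounds plus 20 nM camptothecin for at least 48 h at 37 C; viability read as ATP content by CellTiter-Glo luminescence.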
HT1080-NT tox – kills 2HG-producing HT-1080-NT fibrosarcoma cells. AID 686970. HT-1080-NT fibrosarcoma viability, CellTiter-Glo ATP luminescence, 48 h. Potency, µM (doses to about 46.1 µM), for the others: top-dose activity, negative = less viability, actives largely listed as cytotoxic. 1.6% of 360,000 active;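 also: NT is the 2HG producing partner of a matched IDH1 knockdown line; 0% = DMSO-treated cells and -100% = media-only wells without cells; nearly all actives have a fitted effect of over 55% in size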
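Viability by CellTiter-Glo luminescence after 48 h compound exposure at 37C of HT-1080-NT cells (750/well, RPMI, 5% FBS). % activity scaled between DMSO wells and medium-only wells, then curve-fitted and categorized by curve class.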
KB-3-1 tox – KB-3-1 parental cell cytotoxicity; KB-3-1 viability, CellTiter-Glo ATP luminescence, 72 h; Potency, µM (series often up to 46.1 µM), hits mostly cytotoxic; 1.4% of 400,000 active; AID 1347075; also: nearly all actives have a fitted effect of over 60% in size
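Parental KB-3-1 adenocarcinoma cells in phenol-red-free DMEM with 10% FBS were pin-treated with compounds at several concentrations, incubated 72 h at 37 °C, and viability read by CellTiter-Glo luminescence; concentration-effect curves were fitted after normalization.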
HT1080 IDH1KD tx – toxicity to HT-1080 IDH1 knockdown cells (counter line); HT-1080 IDH1 knockdown viability, ATP luminescence, 48 h; Potency, µM (series often up to 46.1 µM), inactives show at the top dose activity, negative = toxicity, hits mostly cytotoxic; 2% of 360,000 active; AID 686971;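 also: 0% = DMSO wells and -100% = cell-free medium wells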
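Cytotoxicity counter-line: IDH1KD HT-1080, 48 h, CellTiter-Glo. Curves classed by r2, magnitude and activity.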
Active calls of the source: *; i = inactive; ? = inconclusive; / = no result given; [ ] = another dose, or the depositor's remark. Calls follow the shape of the dose curve; as a rule, active = well fitted curve in the direction sought with a large enough effect; inconclusive = small, poorly fitted or top-dose-only effect, or another doubt; inactive = no such curve, though single readings can be large; an effect the other way counts as inactive or inconclusive. Unless noted, % is scaled to controls: 0 for no effect and ±100 for the full control effect; potency is read from the fitted curve at half-maximal effect.

SMILES	TDP1 cell noCPT	KB-V1 MDR tox	DT40 TDP1 CPT	HT1080-NT tox	KB-3-1 tox	HT1080 IDH1KD tx
O=C(OCc1cn([C@H]2CN(C(=O)C3CCCCC3)[C@@H](c3ccc(Cl)cc3)C[C@@H]2O)nn1)c1ccccc1	21µM*	i	?	-15%	i	-10%
CCOC(=O)c1c(C)[nH]c(C(=O)CN2C(=O)NC(C)(c3ccc(C)cc3)C2=O)c1C (stereo not given)	23µM*	?	?	-26%	?	-25%
COc1cc(C(=O)N/N=C/c2cn(Cc3ccccc3)c3ccccc23)ccc1O	-21%	i	?	-6%	i	-5%
CCCCn1c(SCc2c(C)noc2C)nc2cc(S(N)(=O)=O)ccc21	?	i	13µM*	0%	?	-13%
COc1ccc(/C=C/c2c(-c3ccc(OC)cc3)oc3ccccc23)cc1	-16%	i	-9%	-3%	i	1%
S=C(Nc1ccc(Oc2ccccc2)cc1)NC1CCCCC1	?	?	26µM*	?	?	?
CC[C@]12c3[nH]c4cc(CCC(=O)N(C)C)ccc4c3CCN1C(=O)[C@@H](CC(=O)NCCC1=CCCCC1)C[C@@H]2C(=O)N1CCN(C(=O)c2ccco2)CC1	-22%	i	4%	-2%	i	-2%
CN(C)CCCNc1oc(-c2ccccc2Cl)nc1S(=O)(=O)c1ccccc1	?	?	?	-10%[9.24 µM]	i	-2%
CC1Cc2ccccc2N1C(=O)Cn1nnc(-c2ccccc2NC(=O)C2CCC2)n1 (stereo not given)	15µM*	i	?	-24%	i	?
CCCCN1C(=O)CC2CCOC21C (stereo not given)	-14%	i	2%	4%	i	6%
C#CCOCCOCCOCCNc1nc(N2CCN(C(=O)CCCCCCCCCCNC(=O)Cn3cc(CCCCCN)nn3)CC2)nc(N2CCN(C(=O)CCCCCCCCCCNC(=O)[C@@H]([C@H](C)O)n3cc(C)nn3)CC2)n1	?	i	?	-5%	?	-15%
Cc1occc1-c1nnc(SCC(=O)Nc2nc(C(C)(C)C)cs2)o1	10µM*	?	9.2µM*	?	i	?
Brc1ccc2c(c1)CN1CCCC1=N2	21µM*	i	13µM*	-12%	i	-18%
NC(=O)CC(NC(=O)Cc1ccc(Br)cc1)c1ccc(NC2CCCCCCC2)c([N+](=O)[O-])c1 (stereo not given)	?	i	?	15%	?	10%
CC1(C)CC(=O)C(C=Nc2cccnc2)=C(O)C1	-14%	i	-13%	8%	i	-4%
CCSc1nnc(NC(=O)[C@@H](NC(=O)c2ccc(C(C)(C)C)cc2)C(C)C)s1	21µM*	i	26µM*	-21%	i	-21%
O=C1CC[C@@H](O)CCN1CC[C@H](Sc1ccc(Br)cc1)c1ccccc1	10µM*	?	23µM*	12%	i	12%
CCN(CC)CCN(C(=O)/C=C/c1cccs1)c1nc2ccc(C)cc2s1	6.5µM*	i	?	-6%	i	?
CN(CC(=O)Nc1ccccc1C(F)(F)F)C(=O)c1ccc(N2C(=O)CCC2=O)cc1	-2%	i	20%	7%	i	4%
O=C(Nc1ccc(N2CCN(C(=O)c3cccs3)CC2)cc1)c1ccccc1Cl	12µM*	?	15µM*	?	16µM*	9.2µM*
COCCN(CC(=O)Nc1ccccc1C(F)(F)F)C(=O)/C=C/c1cc(Cl)c2c(c1)OCCO2	?	3.7µM*	?	-1%	i	-34%
Cc1cc(-n2c(C)cc(C(=O)COc3ccccc3[N+](=O)[O-])c2C)no1	23µM*	?	16µM*	2%	i	0%
N#C/C(=C\c1ccc(Sc2ccc(Cl)cc2)o1)c1nc2ccccc2[nH]1	13µM*	15µM*	21µM*	-2%	i	-6%
CCc1nc2ccc(C(=O)NCCOc3ccc(OC)cc3)cn2c1N(C)C(=O)C1CCCCC1	21µM*	i	?	-2%	i	-1%
